Active and inactive are the calls of the source. Unless noted, calls follow the shape of the dose curve; as a rule, active = well fitted curve in the direction sought with a large enough effect in the repeat runs; inconclusive = weak or mixed curves; inactive = no such curve, though single readings can be large; an effect the other way counts as inactive or inconclusive. Non-standard residues stand in square brackets, D forms with d. Residues, ends and D or L forms follow the SMILES beside them. Orn = NCCC[C@H](N)C(=O)O
Legend:
[1] = qHTS assay to identify small molecule antagonists of the thyroid receptor (TR) signaling pathway - cell viability counter screen (AID 743064); also: nearly all actives have a fitted effect of over 50% in size; also: potency is read from the fitted curve at half-maximal effect
Outline: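 Plate GH3.TRE-Luc cells; incubate 4 h at 37 °C; add compound, then T3 to 1 nM final; incubate 23.5 h; add CellTiter-Fluor; incubate 30 min at 37 °C, 5% CO2; read fluorescence.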

[2] = qHTS assay to identify small molecule antagonists of the thyroid receptor (TR) signaling pathway (AID 743065); also: nearly all actives have a fitted effect of over 55% in size; also: potency is read from the fitted curve at half-maximal effect
Outline: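 GH3.TRE-Luc rat pituitary cells carrying two TR response elements driving luciferase were plated for 4 h, given compound plus 1 nM T3 (final), and incubated 23.5 h at 37 C. ONE-Glo luminescence measured reporter inhibition; CellTiter-Fluor fluorescence tracked cytotoxicity.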

[3] = target: Estrogen receptor (Homo sapiens) (UniProt P03372); test: qHTS assay to identify small molecule antagonists of the estrogen receptor alpha (ER-alpha) signaling pathway (AID 743069; active = well fitted curve in the direction sought with a large enough effect in the signal ratio in the repeat runs, not every such curve was filed as active; inconclusive = weak or mixed curves, or effect the other way; inactive = no such curve, though single readings can be large or run the other way; the % refers to the signal ratio; also: potency is read from the fitted curve at half-maximal effect)
Chain of Estrogen receptor (Homo sapiens) (P03372 whole entry, looked up): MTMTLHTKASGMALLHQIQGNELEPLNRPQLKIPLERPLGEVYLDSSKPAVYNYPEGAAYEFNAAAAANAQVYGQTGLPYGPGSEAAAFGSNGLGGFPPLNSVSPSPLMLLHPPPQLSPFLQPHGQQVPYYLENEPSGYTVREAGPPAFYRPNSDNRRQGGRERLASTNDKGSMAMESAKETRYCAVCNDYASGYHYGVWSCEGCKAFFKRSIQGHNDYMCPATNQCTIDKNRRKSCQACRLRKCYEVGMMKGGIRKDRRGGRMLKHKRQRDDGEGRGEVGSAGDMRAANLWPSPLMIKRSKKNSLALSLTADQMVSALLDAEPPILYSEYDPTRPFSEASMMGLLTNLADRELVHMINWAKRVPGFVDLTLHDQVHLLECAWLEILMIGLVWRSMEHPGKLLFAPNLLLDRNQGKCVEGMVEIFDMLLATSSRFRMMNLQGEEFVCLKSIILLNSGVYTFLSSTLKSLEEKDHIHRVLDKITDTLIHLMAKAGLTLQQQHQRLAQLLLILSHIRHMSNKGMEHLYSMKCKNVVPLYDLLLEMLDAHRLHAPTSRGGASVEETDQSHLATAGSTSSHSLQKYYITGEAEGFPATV
Outline: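 A 17beta-estradiol challenge was applied right after compound transfer to ER-alpha-UAS-bla HEK293 cells previously kept in charcoal-stripped serum. Plates stood 18 hr at 37C and 5% CO2; fluorescence was read following 2 hr FRET substrate loading at room temperature.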

Aromatase (Homo sapiens) = Aromatase (Homo sapiens) (UniProt P11511); test: qHTS assay to identify aromatase inhibitors (AID 743083); also: nearly all actives have a fitted effect of over 55% in size; also: potency is read from the fitted curve at half-maximal effect
Chain of Aromatase (Homo sapiens) (P11511 whole entry, looked up): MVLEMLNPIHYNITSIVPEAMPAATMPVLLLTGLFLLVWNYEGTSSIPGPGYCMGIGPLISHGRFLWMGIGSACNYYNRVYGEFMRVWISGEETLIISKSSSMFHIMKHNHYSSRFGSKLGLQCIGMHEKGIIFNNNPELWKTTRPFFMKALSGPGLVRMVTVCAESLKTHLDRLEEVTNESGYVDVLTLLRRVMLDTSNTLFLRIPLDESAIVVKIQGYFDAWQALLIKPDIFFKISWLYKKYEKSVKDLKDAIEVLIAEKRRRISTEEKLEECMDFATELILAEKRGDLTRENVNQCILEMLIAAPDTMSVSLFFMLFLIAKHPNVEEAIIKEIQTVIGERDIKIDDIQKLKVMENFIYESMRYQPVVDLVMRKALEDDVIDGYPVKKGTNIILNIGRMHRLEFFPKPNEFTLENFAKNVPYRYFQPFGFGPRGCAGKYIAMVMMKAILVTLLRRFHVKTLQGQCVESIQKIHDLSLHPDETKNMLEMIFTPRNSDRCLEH

[4] = qHTS assay to identify aromatase inhibitors - cell viability counter screen (AID 743084);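 also: cells stimulated with testosterone during compound exposure; nearly all actives have a fitted effect of over 55% in size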; also: potency is read from the fitted curve at half-maximal effect
[5] = qHTS assay to identify small molecule antagonists of the peroxisome proliferator-activated receptor gamma (PPARg) signaling pathway - cell viability counter screen (AID 743194); also: nearly all actives have a fitted effect of over 55% in size; also: potency is read from the fitted curve at half-maximal effect
Outline: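 PPARg-UAS-bla HEK293H cells were plated, rested 5 h at 37 C, then treated with compounds plus rosiglitazone (50 nM final) for 17 h at 37 C; viability was then read by CellTiter-Glo luminescence after 30 min at room temperature.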

[6] = qHTS assay to identify small molecule agonists of the peroxisome proliferator-activated receptor delta (PPARd) signaling pathway - cell viability counter screen (AID 743211); also: nearly all actives have a fitted effect of over 55% in size; also: potency is read from the fitted curve at half-maximal effect
Outline: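 Viability of GeneBLAzer PPARd UAS-bla HEK293H cells was assessed after 17 h compound incubation at 37C, using CellTiter-Glo reagent added after the reporter read and luminescence recorded 30 min later.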

[7] = qHTS assay to identify small molecule antagonists of the estrogen receptor alpha (ER-alpha) signaling pathway - cell viability counter screen (AID 743074; calls by dose curve;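 also: HEK293 cells carrying ER-alpha-UAS-bla reporter stimulated with 17beta-estradiol; nearly all actives have a fitted effect of over 45% in size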; also: potency is read from the fitted curve at half-maximal effect)
[8] = qHTS assay to identify small molecule that activate the aryl hydrocarbon receptor (AhR) signaling pathway - cell viability counter screen (AID 743086); also: nearly all actives have a fitted effect of over 45% in size; also: potency is read from the fitted curve at half-maximal effect
Outline: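 HepG2-AhR-luc (HG2L7.5c1) cells, 4000/well, were preincubated 5 h at 37C, exposed to compound in qHTS format for 24 hr at 37C, then given CellTiter-Fluor for 30 min; viability was read as fluorescence in the reporter wells.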

[9] = target: Peroxisome proliferator-activated receptor gamma (Homo sapiens) (UniProt P37231); test: qHTS assay to identify small molecule agonists of the peroxisome proliferator-activated receptor gamma (PPARg) signaling pathway (AID 743094; active = well fitted activation curve with a large enough effect in the signal ratio in the repeat runs, not every such curve was filed as active; inconclusive = weak or mixed curves, or effect the other way; inactive = no such curve, though single readings can be large or run the other way; the % refers to the signal ratio; also: potency is read from the fitted curve at half-maximal effect)
Chain of Peroxisome proliferator-activated receptor gamma (Homo sapiens) (P37231 whole entry, looked up): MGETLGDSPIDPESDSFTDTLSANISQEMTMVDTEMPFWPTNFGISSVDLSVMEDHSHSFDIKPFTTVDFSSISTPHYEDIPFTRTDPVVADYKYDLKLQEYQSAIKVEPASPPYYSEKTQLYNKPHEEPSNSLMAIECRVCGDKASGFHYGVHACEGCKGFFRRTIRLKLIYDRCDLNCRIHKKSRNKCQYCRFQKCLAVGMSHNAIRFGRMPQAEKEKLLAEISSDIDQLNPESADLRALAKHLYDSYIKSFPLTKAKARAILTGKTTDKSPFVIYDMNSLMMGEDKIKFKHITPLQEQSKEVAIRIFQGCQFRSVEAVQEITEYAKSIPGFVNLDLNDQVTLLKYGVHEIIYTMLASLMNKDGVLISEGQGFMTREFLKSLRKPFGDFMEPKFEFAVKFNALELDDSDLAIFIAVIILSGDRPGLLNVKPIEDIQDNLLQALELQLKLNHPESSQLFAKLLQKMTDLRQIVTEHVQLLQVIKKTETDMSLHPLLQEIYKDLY
Outline: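 Agonism was assessed in a beta-lactamase reporter system, HEK293H cells with a stably integrated UAS-bla construct under PPARg control; the 17 h treatment at 37C preceded a 1 h room-temperature FRET substrate read.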

[10] = tested on: thyroid hormone receptor (rat, GH3 cells); test: qHTS assay to identify small molecule agonists of the thyroid receptor (TR) signaling pathway (AID 743066; calls by dose curve)
[11] = target: Aryl hydrocarbon receptor (Homo sapiens) (UniProt P35869); test: qHTS assay to identify small molecule that activate the aryl hydrocarbon receptor (AhR) signaling pathway (AID 743085); also: nearly all actives have a fitted effect of over 15% in size; also: potency is read from the fitted curve at half-maximal effect;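 as to activation: HG2L7.5c1 human HepG2 liver cells with stably integrated DRE-driven firefly reporter; series mostly up to about 70 µM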
Chain of Aryl hydrocarbon receptor (Homo sapiens) (P35869 whole entry, looked up): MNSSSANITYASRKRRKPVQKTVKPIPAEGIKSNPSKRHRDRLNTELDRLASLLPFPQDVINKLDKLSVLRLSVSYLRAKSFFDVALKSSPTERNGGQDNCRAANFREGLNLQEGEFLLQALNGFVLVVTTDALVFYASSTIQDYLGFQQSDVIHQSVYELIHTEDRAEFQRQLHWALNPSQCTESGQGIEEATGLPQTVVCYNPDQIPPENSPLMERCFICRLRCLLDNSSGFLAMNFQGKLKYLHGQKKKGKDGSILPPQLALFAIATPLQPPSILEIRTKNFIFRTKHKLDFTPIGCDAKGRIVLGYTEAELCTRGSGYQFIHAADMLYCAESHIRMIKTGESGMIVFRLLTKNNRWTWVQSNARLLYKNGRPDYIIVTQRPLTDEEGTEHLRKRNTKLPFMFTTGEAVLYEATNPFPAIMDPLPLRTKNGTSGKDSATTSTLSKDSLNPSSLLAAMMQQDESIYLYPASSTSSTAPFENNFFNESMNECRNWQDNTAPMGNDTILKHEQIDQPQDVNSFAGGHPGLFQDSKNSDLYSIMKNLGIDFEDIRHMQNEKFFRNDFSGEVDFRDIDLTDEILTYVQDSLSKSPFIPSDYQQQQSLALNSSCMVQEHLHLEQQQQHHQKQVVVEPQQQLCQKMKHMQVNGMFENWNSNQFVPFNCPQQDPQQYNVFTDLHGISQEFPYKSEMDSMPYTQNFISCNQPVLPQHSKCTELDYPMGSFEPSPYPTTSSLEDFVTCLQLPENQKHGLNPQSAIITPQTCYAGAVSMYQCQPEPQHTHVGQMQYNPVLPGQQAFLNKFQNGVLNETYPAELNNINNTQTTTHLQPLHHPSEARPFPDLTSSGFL
Outline: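 Steps: seed HepG2-AhR-luc cells; allow 5 h at 37C; pin-transfer test compound or vehicle; incubate 24 h at 37C; add viability dye (30 min, 37C) and read fluorescence; add luciferase substrate (30 min, RT) and read luminescence.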

[12] = target: Estrogen receptor (Homo sapiens) (UniProt P03372); test: qHTS assay to identify small molecule agonists of the estrogen receptor alpha (ER-alpha) signaling pathway (AID 743075; calls by dose curve;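 also: HEK293 GripTite cells with ER-alpha and UAS-driven beta-lactamase reporter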; also: potency is read from the fitted curve at half-maximal effect)
[13] = qHTS assay to identify small molecule antagonists of the estrogen receptor alpha (ER-alpha) signaling pathway using the BG1 cell line (AID 743080; calls by dose curve; also: nearly all actives have a fitted effect of over 25% in size; also: potency is read from the fitted curve at half-maximal effect)
Outline: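 Antagonist mode: compounds in DMSO were pinned onto BG1-Luc-4E2 cells alongside 17beta-estradiol agonist, incubated 21.5 h, and ERE-driven luciferase measured with ONE-Glo. Cytotoxicity was multiplexed using CellTiter-Fluor fluorescence.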

[14] = qHTS assay to identify small molecule antagonists of the estrogen receptor alpha (ER-alpha) signaling pathway using the BG1 cell line - cell viability counter screen (AID 743081);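 also: compound given together with 17beta-estradiol as the ER stimulus; nearly all actives have a fitted effect of over 45% in size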; also: potency is read from the fitted curve at half-maximal effect
[15] = target: Peroxisome proliferator-activated receptor gamma (Homo sapiens) (UniProt P37231); test: qHTS assay to identify small molecule antagonists of the peroxisome proliferator-activated receptor gamma (PPARg) signaling pathway (AID 743191; calls by dose curve; also: nearly all actives have a fitted effect of over 30% in size; also: potency is read from the fitted curve at half-maximal effect)
Outline: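 GeneBLAzer PPARg UAS-bla HEK293H cells carrying a UAS-driven beta-lactamase reporter were plated at 3000 cells/well, preincubated 5 h at 37C, then given compound for 17 h at 37C; LiveBLAzer B/G FRET substrate was read after 1 h at room temperature.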

[16] = qHTS assay for small molecule activators of the heat shock response signaling pathway - cell viability counter screen (AID 743209); also: nearly all actives have a fitted effect of over 50% in size; also: potency is read from the fitted curve at half-maximal effect
Outline: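 Compounds dissolved in DMSO were added to overnight-plated HSE-bla HeLa cells and left 5 h at 37 C. Cell viability was quantified by luminescence using CellTiter-Glo.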

[17] = qHTS assay for small molecule activators of the heat shock response signaling pathway (AID 743210; active = well fitted activation curve with a large enough effect in the signal ratio in the repeat runs, with a control signal flat, not every such curve was filed as active; inconclusive = weak or mixed curves; the % refers to the signal ratio; also: series mostly up to about 63 µM)
Outline: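 Heat shock element–beta-lactamase HeLa reporter cells; qHTS with compounds for 5 h at 37 C; detection by FRET substrate fluorescence after 2.5 h at RT.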

[18] = target: Estrogen receptor (Homo sapiens) (UniProt P03372); test: qHTS assay to identify small molecule agonists of the estrogen receptor alpha (ER-alpha) signaling pathway using the BG1 cell line (AID 743079); also: nearly all actives have a fitted effect of over 20% in size; also: potency is read from the fitted curve at half-maximal effect

Measured: Potency

CCCCCCCCOC(=O)c1cc(O)c(O)c(O)c1
active: [1] 2.17 µM | [2] 1.93 µM | [3] 61.6 µM [cytotoxic] | Aromatase (Homo sapiens) 34.4 µM | [4] 54.5 µM | [5] 34.7 µM | [6] 43.6 µM

COc1cc(NS(C)(=O)=O)ccc1Nc1c2ccccc2nc2ccccc12
inactive: [7]
active: [1] 0.188 µM | [2] 0.596 µM | Aromatase (Homo sapiens) 26.6 µM | [8] 13.3 µM | [9] 21.3 µM

NC(=S)NS(=O)(=O)c1ccc(N)cc1
inactive: [1] | [2] | [10] | [7] | Aromatase (Homo sapiens) | [4] | [11] | [8] | [9]

CC(C)C[C@@H]1NC(=O)[C@H](CCCN)NC(=O)[C@H](C(C)C)NC(=O)[C@@H]2CCCN2C(=O)[C@@H](Cc2ccccc2)NC(=O)[C@H](CC(C)C)NC(=O)[C@H](CCCN)NC(=O)[C@H](C(C)C)NC(=O)[C@@H]2CCCN2C(=O)[C@@H](Cc2ccccc2)NC1=O (cyclo(V[Orn]L[dF]PV[Orn]L[dF]P))
active: [1] 2.11 µM | [2] 0.841 µM | [7] 10.7 µM | Aromatase (Homo sapiens) 1.88 µM | [8] 18.8 µM
inactive: [12] | [11]

CCC(C)(C)c1ccc(CC(C)CN2C[C@@H](C)O[C@@H](C)C2)cc1 (some centres undefined)
inactive: [12] | [14] | [8] | [15] | [16] | [17]
active: [1] 11.9 µM | [2] 11.9 µM | [13] 29.8 µM | [6] 26.6 µM

CN1CCN(CCCN2c3ccccc3Sc3ccc(Cl)cc32)CC1
inactive: [12] | [16] | [17]
active: [1] 6.68 µM | [2] 6.68 µM | [11] 9.44 µM | [8] 23.7 µM | [6] 26.6 µM

Cc1cc(Br)ccc1NC(=O)CCl
inactive: [10] | [12]
active: [1] 21.7 µM | [2] 19.3 µM | Aromatase (Homo sapiens) 30.6 µM | [4] 13.7 µM | [8] 54.5 µM | [5] 7.76 µM | [16] 12.3 µM | [6] 24.5 µM

CN1CC[C@H](c2c(O)cc(O)c3c(=O)cc(-c4ccccc4Cl)oc23)[C@H](O)C1
inactive: [5] | [17] | [6]
active: [1] 0.211 µM | [2] 0.15 µM | Aromatase (Homo sapiens) 0.211 µM

N#Cc1nc(Cl)c(Cl)c(Cl)c1Cl
active: [1] 2.43 µM | [2] 1.72 µM | Aromatase (Homo sapiens) 4.86 µM | [4] 7.7 µM | [8] 54.5 µM | [5] 4.36 µM | [16] 2.19 µM | [6] 7.76 µM
inactive: [14] | [11]

CC/C=C\C/C=C\C/C=C\C/C=C\C/C=C\CCCC(=O)O
not listed: [2] | [5] | [6] | [9] | [15] | [16] | [17]
inactive: all other assays above

CN[C@H]1CC[C@@H](c2ccc(Cl)c(Cl)c2)c2ccc(S(N)(=O)=O)cc21
active: [1] 8.63 µM | [2] 4.33 µM | [13] 68.6 µM | Aromatase (Homo sapiens) 48.6 µM | [8] 61.1 µM | [5] 49 µM | [6] 6.92 µM
inactive: [12] | [14] | [11] | [16] | [17]

CC(=O)NC[C@H]1CN(c2ccc(N3CCOCC3)c(F)c2)C(=O)O1
active: [18] 13.3 µM
not listed: [2] | [5] | [6] | [15] | [16] | [17]
inactive: all other assays above

COc1cccc(-c2ccc(/C=C\CN3CCCCCC3)cc2Cl)c1
active: [1] 21.6 µM | [2] 21.6 µM | Aromatase (Homo sapiens) 60.9 µM | [5] 43.4 µM | [6] 48.7 µM
inactive: [3] | [7] | [12] | [14] | [11] | [8] | [9]

CNCCC=C1c2ccccc2CCc2ccccc21
active: [1] 11.9 µM | [2] 10.6 µM
inactive: [12] | [18] | [14] | [4] | [11]

CC(=O)[C@]1(O)Cc2c(O)c3c(c(O)c2[C@@H](O[C@H]2C[C@H](N)[C@H](O)[C@H](C)O2)C1)C(=O)c1ccccc1C3=O
active: [1] 0.119 µM | [2] 0.119 µM | [3] 4.77 µM [inconclusive] | [12] 3.38 µM [inconclusive] | [14] 3.35 µM | Aromatase (Homo sapiens) 3.35 µM | [4] 13.3 µM | [8] 13.3 µM | [15] 4.22 µM
inactive: [5] | [6]

Cc1cc(F)ccc1-c1cc(N2CC[C@@H](O)[C@H]2CO)ncc1N(C)C(=O)C(C)(C)c1cc(C(F)(F)F)cc(C(F)(F)F)c1
inactive: [11]
active: [1] 10.7 µM | [2] 9.54 µM | [7] 43 µM | Aromatase (Homo sapiens) 24 µM | [4] 42.6 µM | [8] 38 µM | [5] 43 µM | [16] 19.2 µM | [6] 13.6 µM

CCCCCCCCCCCCCCCCCCNC(=O)OC1CCN(C(=O)OC[C@H](COC(=O)N(Cc2cccc[n+]2CC)C(=O)c2ccccc2OC)OC)CC1
active: [1] 15 µM | [2] 13.3 µM | [7] 23.9 µM | Aromatase (Homo sapiens) 21.1 µM | [4] 29.8 µM | [16] 23.7 µM | [6] 10.6 µM
inactive: [12] | [11]

Reference: PubChem BioAssay (Tox21)
